{
  "source": "PubChem BioAssay (Tox21)",
  "note": "Several values for one entry are separate records, joined by “and”; a condition that tells them apart may be missing. Equal values may be shown once. Some compounds were tested as several samples or in several runs, with calls that do not always agree. Activity calls are given as the source filed them. Where a call stands in place of a potency, no number is given. Calls come from the whole dose curve. Potency is the fitted concentration of half-maximal effect.",
  "data": [
    {"molecular_target": "Thyrotropin-releasing hormone receptor (Homo sapiens) (UniProt P34981)", "sequence (P34981 whole entry, looked up)": "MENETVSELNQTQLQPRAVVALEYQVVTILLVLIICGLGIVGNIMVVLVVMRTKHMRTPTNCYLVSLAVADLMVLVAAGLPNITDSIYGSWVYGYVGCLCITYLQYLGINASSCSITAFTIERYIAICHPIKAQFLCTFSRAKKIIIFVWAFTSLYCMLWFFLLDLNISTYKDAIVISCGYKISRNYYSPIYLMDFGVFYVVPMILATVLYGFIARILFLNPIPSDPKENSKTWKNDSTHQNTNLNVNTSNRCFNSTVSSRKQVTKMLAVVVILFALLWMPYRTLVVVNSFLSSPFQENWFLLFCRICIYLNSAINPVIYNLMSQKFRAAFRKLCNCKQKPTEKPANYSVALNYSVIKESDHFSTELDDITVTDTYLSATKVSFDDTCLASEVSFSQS", "assay": "qHTS assay to identify small molecule agonists of the thyrotropin-releasing hormone receptor (TRHR) signaling pathway (AID 1346891)", "conditions": "TRHR-HEK293 calcium fluorescence, agonist mode; series mostly up to 57.6 µM", "text": "National Center for Advancing Translational Sciences [NCATS] NIH Chemical Genomics Center [NCGC] U.S. Environmental Protection Agency [EPA] National Institutes of Environmental Health Sciences [NIEHS] National Toxicology Program [NTP] Assay overview: Thyrotropin-releasing hormone (TRH) receptor (TRHR) is a G-protein-coupled receptor which binds the tripeptide thyrotropin releasing hormone. TRHR is found in the brain and, when bound by TRH, acts (through phospholipase C) to increase intracellular inositol trisphosphate. It plays a crucial role in the anterior pituitary where it controls the synthesis and secretion of thyroid stimulating hormone and prolactin. The TRHR-Hek293 assay is a cell-based assay, and it has the potential to screen G protein-coupled receptors. A compound/drug can either activate (agonist) or suppress (antagonist) GPCRs that can be monitored by levels of intracellular calcium. Using this assay, the Tox21 10K compound library was screened to identify potential TRHR agonists.\nAssay Protocol Summary: The TRHR-Hek293 cells were dispensed at 1500cells/4uL/well in 1536-well black-clear bottom plates using a Multidrop dispenser. After the assay plates were incubated at a 37 C/5% CO2 incubator for 18 hours, 4 uL of Dye-Loading Solution was added to each well. The plates were incubated at 37 C for 2 hours. For agonist mode, 23 nL of compounds dissolved in DMSO, positive controls or DMSO only was transferred to the assay plate by a pin tool. The fluorescence intensity in the plates was measured using FDSS 7000EX kinetic plate reader for 3 min at 1 sec intervals. Each test compound was measured at 15 concentrations and in triplicates.", "values": [
      {"smiles": "Oc1ccc(OCc2ccccc2)cc1", "Potency": "inactive"},
      {"smiles": "O=[N+]([O-])c1cccc(Cl)c1", "Potency": "inactive"},
      {"smiles": "O=C(c1cc(O)c(O)c(O)c1)c1ccc(O)c(O)c1O", "Potency": "inactive"},
      {"smiles": "Cc1cc(=O)[nH]c(C(C)C)n1", "Potency": "inactive"},
      {"smiles": "Oc1ccc2ccccc2c1N=Nc1ccccc1", "Potency": "inactive"},
      {"smiles": "C=C(C)C(=O)OCCCCCC", "Potency": "inactive"},
      {"smiles": "NS(=O)(=O)c1cc2c(cc1Cl)NC=NS2(=O)=O", "Potency": "inactive"},
      {"smiles": "COC(=O)c1ccccc1O", "Potency": "inactive"},
      {"smiles": "CC1Cc2ccccc2N1NC(=O)c1ccc(Cl)c(S(N)(=O)=O)c1", "note": "(stereo not given)", "Potency": "inactive"},
      {"smiles": "CCCCCCCCCCCCN", "Potency": "inactive and 38.9 µM (active)"},
      {"smiles": "O=[N+]([O-])C(CO)(CO)CO", "Potency": "inactive"},
      {"smiles": "CNC[C@H](O)[C@@H](O)[C@H](O)[C@H](O)CO", "Potency": "inactive"},
      {"smiles": "CC1CC(OC(=O)c2ccccc2O)CC(C)(C)C1", "note": "(stereo not given)", "Potency": "inactive"},
      {"smiles": "CC(C)Cc1ccccc1", "Potency": "inactive"},
      {"smiles": "O=S(=O)(O)c1cc(S(=O)(=O)O)c2c(N=Nc3ccccc3)c(O)ccc2c1", "Potency": "inactive"},
      {"smiles": "COC(=O)c1ccc(C(=O)OC)cc1", "Potency": "inactive"},
      {"smiles": "CC1COc2ccccc2N1C(=O)C(Cl)Cl", "note": "(stereo not given)", "Potency": "inactive"},
      {"smiles": "C=CC(=O)OCCCCCCCC(C)C", "Potency": "inactive"},
      {"smiles": "Oc1c(Cl)cc(Cl)c(Cl)c1Cl", "Potency": "inactive"},
      {"smiles": "CC(C)n1c(/C=C/[C@@H](O)C[C@@H](O)CC(=O)O)c(-c2ccc(F)cc2)c2ccccc21", "Potency": "inactive"},
      {"smiles": "O=C(Oc1ccccc1)c1ccc(O)cc1", "Potency": "inactive"},
      {"smiles": "CCOC(=O)C1OC1c1ccccc1", "note": "(stereo not given)", "Potency": "inactive"},
      {"smiles": "CCc1ccccc1O", "Potency": "inactive"},
      {"smiles": "C=C(C)C(=O)OCCCCCCCCCCCC", "Potency": "inactive"},
      {"smiles": "CCCCCCCCCCCCOCC1CO1", "note": "(stereo not given)", "Potency": "inactive"},
      {"smiles": "CCCCNC(N)=O", "Potency": "inactive"},
      {"smiles": "OCC1CCCO1", "note": "(stereo not given)", "Potency": "inactive"},
      {"smiles": "NCc1cccc(CN)c1", "Potency": "inactive"},
      {"smiles": "ClC1=C(Cl)C(Cl)(Cl)C(Cl)=C1Cl", "Potency": "inactive"},
      {"smiles": "CC1=C(/C=C/C(C)=C/C=C/C(C)=C/CO)C(C)(C)CCC1", "Potency": "inactive"},
      {"smiles": "CCOC(=O)/C=C\\C(=O)OCC", "Potency": "inactive"},
      {"smiles": "COC(=O)Nc1nc2ccc(Sc3ccccc3)cc2[nH]1", "Potency": "inactive"},
      {"smiles": "O=C(O)c1cc(-c2ccccc2)nc2ccccc12", "Potency": "inactive"},
      {"smiles": "CCCCCCC(C)(C)S", "Potency": "inactive"},
      {"smiles": "Nc1cc(-c2ccncc2)c[nH]c1=O", "Potency": "inactive"},
      {"smiles": "C=C(C)C(=O)OCC(CC)(COC(=O)C(=C)C)COC(=O)C(=C)C", "Potency": "inactive"},
      {"smiles": "Cc1cc(O)cc(C)c1Cl", "Potency": "inactive"},
      {"smiles": "c1ccc2ccccc2c1", "Potency": "inactive"},
      {"smiles": "CC(=O)Nc1ccc(C(=O)O)cc1", "Potency": "inactive"},
      {"smiles": "CCCCOCCO", "Potency": "inactive"}
    ]}
  ]
}
